# Test results reported in PubChem BioAssay (NCI).
# This is part of a sample that, as a whole, favours compounds with a hit. Of some 79,000 tested, about 15% had one in any assay. Values without a mark were called inactive. Active and inactive are the calls of the source. No stated cut-off is given here; in the data, active means growth inhibition above about 70%; inactive means the rest.
# Assays:
# [1] = NCI Yeast Anticancer Drug Screen. Data for the rad52 strain (AID 147);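 further: 0% = growth of vehicle-treated control cultures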; details: S. cerevisiae rad52 mutant growth inhibition, stronger effect = higher value
# Method in brief: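 Vehicle-treated cultures served as the reference for growth inhibition of compound-exposed yeast bearing a DNA repair mutation.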
# [2] = NCI Yeast Anticancer Drug Screen. Data for the wt1 strain (AID 149);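 further: 0% = growth of vehicle-treated wt1 cultures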; details: S. cerevisiae wt1 strain (SPY 50644) growth inhibition, stronger effect = higher value
# Method in brief: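 The wt1 strain was treated with compounds, and growth was compared with vehicle-treated cultures to give inhibition.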
# [3] = NCI Yeast Anticancer Drug Screen. Data for the rad50EPP+ strain (AID 151);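 further: 0% = growth of vehicle-treated control cultures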; details: S. cerevisiae rad50 mutant strain, stronger effect = higher value
# Method in brief: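 In this screen, rad50EPP+ yeast were exposed to compounds. Growth inhibition was scored against vehicle-treated controls.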
# [4] = NCI Yeast Anticancer Drug Screen. Data for the mgt1 strain (AID 153); details: S. cerevisiae mgt1 mutant growth inhibition, stronger effect = higher value
# Method in brief: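 mgt1 strain exposed; growth vs vehicle control recorded as inhibition.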
# [5] = NCI Yeast Anticancer Drug Screen. Data for the rad50 strain (AID 155);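 further: 0% = growth of vehicle-only cultures of the same strain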; details: S. cerevisiae rad50 strain growth inhibition, stronger effect = higher value
# Method in brief: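 Cells are treated with compound, grown, and their growth is then scored against vehicle-only cultures of the same repair-deficient yeast strain.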
# [6] = NCI Yeast Anticancer Drug Screen. Data for the mec2-1 strain (AID 157); details: S. cerevisiae mec2-1 strain, stronger effect = higher value
# Method in brief: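 Vehicle-treated cultures served as reference for growth inhibition of compound-exposed mec2-1 yeast.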
# [7] = NCI Yeast Anticancer Drug Screen. Data for the rad14 strain (AID 159);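 further: 0% = growth of vehicle-treated control cultures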; details: S. cerevisiae rad14 strain growth inhibition, stronger effect = higher value
# Method in brief: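 Readout: yeast growth inhibition, referenced to vehicle-only cultures. Strain bears a defined alteration in DNA damage repair.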
# [8] = NCI Yeast Anticancer Drug Screen. Data for the sgs1 mgt1 strain (AID 161);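 further: 0% = growth of cultures given vehicle only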; details: S. cerevisiae sgs1 mgt1 strain, stronger effect = higher value
# Method in brief: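 Read-out: growth inhibition vs vehicle controls. Cells: mutant yeast strain deficient in DNA damage repair.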
# [9] = NCI Yeast Anticancer Drug Screen. Data for the CLN2oe strain (AID 163);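 further: 0% = growth of vehicle-only control cultures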; details: S. cerevisiae CLN2oe strain, stronger effect = higher value
# Method in brief: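 Inhibition relative to vehicle-treated yeast is reported. Cells: strain with genetic alteration in cell-cycle control, grown with compound.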
# [10] = NCI Yeast Anticancer Drug Screen. Data for the cln2 rad14 strain (AID 165);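 further: 0% = growth equal to vehicle treated cultures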; details: S. cerevisiae cln2 rad14 strain, stronger effect = higher value
# Method in brief: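 Each compound was tested on cln2 rad14 yeast. Inhibition of growth was calculated against vehicle-exposed controls.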
# [11] = NCI Yeast Anticancer Drug Screen. Data for the bub3 strain (AID 167); details: S. cerevisiae bub3 mutant strain, stronger effect = higher value
# Method in brief: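 Part of a panel of yeast mutants defective in DNA damage repair or cell cycle regulation. Each strain is grown with compound, and inhibition is calculated relative to solvent-treated cultures.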
# [12] = NCI Yeast Anticancer Drug Screen. Data for the wt2 strain (AID 169);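 further: 0% = growth of vehicle-treated yeast cultures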; details: S. cerevisiae wt2 strain growth inhibition, stronger effect = higher value
# Method in brief: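 Inhibition of yeast growth was determined after compound treatment, normalised to controls receiving only vehicle.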
# [13] = NCI Yeast Anticancer Drug Screen. Data for the sgs1 strain (AID 173);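 further: 0% = growth of vehicle-only control cultures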; details: S. cerevisiae sgs1 mutant, stronger effect = higher value
# Method in brief: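 Screen format: yeast with repair or checkpoint alterations, compound exposure, growth read relative to vehicle.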
# [14] = NCI Yeast Anticancer Drug Screen. Data for the mlh1 rad18 strain (AID 175); details: S. cerevisiae mlh1 rad18 strain growth inhibition, stronger effect = higher value
# Method in brief: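 Vehicle-treated cultures served as the reference for growth inhibition in a yeast strain carrying DNA damage repair alterations exposed to each compound.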
# [15] = NCI Yeast Anticancer Drug Screen. Data for the rad18 strain (AID 177); details: S. cerevisiae rad18 mutant growth inhibition, stronger effect = higher value
# Method in brief: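 Test articles were incubated with altered yeast defective in DNA damage repair. Results are given as inhibition of growth versus vehicle.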
# [16] = at 5.0 µM (retest, dose inferred, filed as 0.5)
# [17] = at 50.0 µM (retest, dose inferred, filed as 5.0)
structure (smiles),measurement,setting,value
Cn1c2nc3ccccc3c-2nc2ccccc21,growth inhibition,[1]; at 1.2 µM,25%
same,growth inhibition,[1]; at 3.7 µM,88% (active)
same,growth inhibition,[1]; at 11.0 µM,97% (active)
same,growth inhibition,[1]; at 33.0 µM,98% (active)
same,growth inhibition,[1]; at 100.0 µM,98% (active)
same,growth inhibition,[2]; at 1.2 µM,6%
same,growth inhibition,[2]; at 3.7 µM,29%
same,growth inhibition,[2]; at 11.0 µM,79% (active)
same,growth inhibition,[2]; at 33.0 µM,96% (active)
same,growth inhibition,[2]; at 100.0 µM,97% (active)
same,growth inhibition,[3]; at 1.2 µM,52%
same,growth inhibition,[3]; at 3.7 µM,93% (active)
same,growth inhibition,[3]; at 11.0 µM,98% (active)
same,growth inhibition,[3]; at 33.0 µM,98% (active)
same,growth inhibition,[3]; at 100.0 µM,98% (active)
same,growth inhibition,[4]; at 1.2 µM,4%
same,growth inhibition,[4]; at 3.7 µM,29%
same,growth inhibition,[4]; at 11.0 µM,80% (active)
same,growth inhibition,[4]; at 33.0 µM,97% (active)
same,growth inhibition,[4]; at 100.0 µM,97% (active)
same,growth inhibition,[5]; at 1.2 µM,27%
same,growth inhibition,[5]; at 3.7 µM,81% (active)
same,growth inhibition,[5]; [16],75% (active)
same,growth inhibition,[5]; at 11.0 µM,95% (active)
same,growth inhibition,[5]; at 33.0 µM,97% (active)
same,growth inhibition,[5]; [17],97% (active)
same,growth inhibition,[5]; at 50.0 µM,98.6% (active)
same,growth inhibition,[5]; at 100.0 µM,96% (active)
same,growth inhibition,[6]; at 1.2 µM,10%
same,growth inhibition,[6]; at 3.7 µM,41%
same,growth inhibition,[6]; [16],33%
same,growth inhibition,[6]; at 11.0 µM,87% (active)
same,growth inhibition,[6]; at 33.0 µM,97% (active)
same,growth inhibition,[6]; [17],98% (active)
same,growth inhibition,[6]; at 50.0 µM,96% (active)
same,growth inhibition,[6]; at 100.0 µM,98% (active)
same,growth inhibition,[7]; at 1.2 µM,8%
same,growth inhibition,[7]; at 3.7 µM,31%
same,growth inhibition,[7]; at 11.0 µM,82% (active)
same,growth inhibition,[7]; at 33.0 µM,97% (active)
same,growth inhibition,[7]; at 100.0 µM,98% (active)
same,growth inhibition,[8]; [16],39%
same,growth inhibition,[8]; [17],95% (active)
same,growth inhibition,[8]; at 50.0 µM,97.9% (active)
same,growth inhibition,[9]; at 1.2 µM,19%
same,growth inhibition,[9]; at 3.7 µM,46%
same,growth inhibition,[9]; at 11.0 µM,91% (active)
same,growth inhibition,[9]; at 33.0 µM,97% (active)
same,growth inhibition,[9]; at 100.0 µM,97% (active)
same,growth inhibition,[10]; [16],32%
same,growth inhibition,[10]; [17],96% (active)
same,growth inhibition,[10]; at 50.0 µM,96.2% (active)
same,growth inhibition,[11]; at 1.2 µM,-5%
same,growth inhibition,[11]; at 3.7 µM,22%
same,growth inhibition,[11]; [16],16%
same,growth inhibition,[11]; at 11.0 µM,88% (active)
same,growth inhibition,[11]; at 33.0 µM,96% (active)
same,growth inhibition,[11]; [17],97% (active)
same,growth inhibition,[11]; at 50.0 µM,98.2% (active)
same,growth inhibition,[11]; at 100.0 µM,94% (active)
same,growth inhibition,[12]; at 1.2 µM,7%
same,growth inhibition,[12]; at 3.7 µM,33%
same,growth inhibition,[12]; at 11.0 µM,83% (active)
same,growth inhibition,[12]; at 33.0 µM,96% (active)
same,growth inhibition,[12]; at 100.0 µM,96% (active)
same,growth inhibition,[13]; at 1.2 µM,8%
same,growth inhibition,[13]; at 3.7 µM,42%
same,growth inhibition,[13]; at 11.0 µM,88% (active)
same,growth inhibition,[13]; at 33.0 µM,97% (active)
same,growth inhibition,[13]; at 100.0 µM,97% (active)
same,growth inhibition,[14]; [16],45%
same,growth inhibition,[14]; [17],98% (active)
same,growth inhibition,[14]; at 50.0 µM,98.1% (active)
same,growth inhibition,[15]; at 1.2 µM,8%
same,growth inhibition,[15]; at 3.7 µM,42%
same,growth inhibition,[15]; at 11.0 µM,90% (active)
same,growth inhibition,[15]; at 33.0 µM,97% (active)
same,growth inhibition,[15]; at 100.0 µM,93% (active)
O=C1C(Cl)=C(Cl)C(Cl)(Cl)C(Cl)C1(Cl)Cl (stereo unspecified),growth inhibition,[1]; at 1.2 µM,14%
same,growth inhibition,[1]; at 3.7 µM,27%
same,growth inhibition,[1]; at 11.0 µM,71% (active)
same,growth inhibition,[1]; at 33.0 µM,99% (active)
same,growth inhibition,[1]; at 100.0 µM,99% (active)
same,growth inhibition,[2]; at 1.2 µM,2%
same,growth inhibition,[2]; at 3.7 µM,5%
same,growth inhibition,[2]; at 11.0 µM,21%
same,growth inhibition,[2]; at 33.0 µM,94% (active)
same,growth inhibition,[2]; at 100.0 µM,99% (active)
same,growth inhibition,[3]; at 1.2 µM,20%
same,growth inhibition,[3]; at 3.7 µM,34%
same,growth inhibition,[3]; at 11.0 µM,58%
same,growth inhibition,[3]; at 33.0 µM,90% (active)
same,growth inhibition,[3]; at 100.0 µM,99% (active)
same,growth inhibition,[4]; at 1.2 µM,5%
same,growth inhibition,[4]; at 3.7 µM,25%
same,growth inhibition,[4]; at 11.0 µM,45%
same,growth inhibition,[4]; at 33.0 µM,99% (active)
same,growth inhibition,[4]; at 100.0 µM,99% (active)
same,growth inhibition,[5]; at 1.2 µM,16%
same,growth inhibition,[5]; at 3.7 µM,26%
same,growth inhibition,[5]; [16],21%
same,growth inhibition,[5]; at 11.0 µM,58%
same,growth inhibition,[5]; at 33.0 µM,99% (active)
same,growth inhibition,[5]; [17],98% (active)
same,growth inhibition,[5]; at 50.0 µM,99.3% (active)
same,growth inhibition,[5]; at 100.0 µM,99% (active)
same,growth inhibition,[6]; at 1.2 µM,8%
same,growth inhibition,[6]; at 3.7 µM,29%
same,growth inhibition,[6]; [16],22%
same,growth inhibition,[6]; at 11.0 µM,49%
same,growth inhibition,[6]; at 33.0 µM,99% (active)
same,growth inhibition,[6]; [17],99% (active)
same,growth inhibition,[6]; at 50.0 µM,99.5% (active)
same,growth inhibition,[6]; at 100.0 µM,99% (active)
same,growth inhibition,[7]; at 1.2 µM,17%
same,growth inhibition,[7]; at 3.7 µM,25%
same,growth inhibition,[7]; at 11.0 µM,44%
same,growth inhibition,[7]; at 33.0 µM,99% (active)
same,growth inhibition,[7]; at 100.0 µM,99% (active)
same,growth inhibition,[8]; [16],30%
same,growth inhibition,[8]; [17],99% (active)
same,growth inhibition,[8]; at 50.0 µM,99.6% (active)
same,growth inhibition,[10]; [16],9%
same,growth inhibition,[10]; [17],96% (active)
same,growth inhibition,[10]; at 50.0 µM,96.8% (active)
same,growth inhibition,[11]; at 1.2 µM,11%
same,growth inhibition,[11]; at 3.7 µM,28%
same,growth inhibition,[11]; [16],5%
same,growth inhibition,[11]; at 11.0 µM,59%
same,growth inhibition,[11]; at 33.0 µM,99% (active)
same,growth inhibition,[11]; [17],98% (active)
same,growth inhibition,[11]; at 50.0 µM,99.5% (active)
same,growth inhibition,[11]; at 100.0 µM,97% (active)
same,growth inhibition,[12]; at 1.2 µM,-14%
same,growth inhibition,[12]; at 3.7 µM,-6%
same,growth inhibition,[12]; at 11.0 µM,54%
same,growth inhibition,[12]; at 33.0 µM,100% (active)
same,growth inhibition,[12]; at 100.0 µM,99% (active)
same,growth inhibition,[13]; at 1.2 µM,-7%
same,growth inhibition,[13]; at 3.7 µM,36%
same,growth inhibition,[13]; at 11.0 µM,81% (active)
same,growth inhibition,[13]; at 33.0 µM,100% (active)
same,growth inhibition,[13]; at 100.0 µM,99% (active)
same,growth inhibition,[14]; [16],26%
same,growth inhibition,[14]; [17],99% (active)
same,growth inhibition,[14]; at 50.0 µM,99.4% (active)
same,growth inhibition,[15]; at 1.2 µM,40%
same,growth inhibition,[15]; at 3.7 µM,73% (active)
same,growth inhibition,[15]; at 11.0 µM,90% (active)
same,growth inhibition,[15]; at 33.0 µM,99% (active)
same,growth inhibition,[15]; at 100.0 µM,99% (active)
